ADAM17 inh – ADAM17 inhibitors, primary screen, biochemical, QFRET; recombinant ADAM17, EDANS/DABCYL FRET peptide cleavage; Disintegrin and metalloproteinase domain-containing protein 17 (Homo sapiens), P78536; 370,000 compounds, 0.83% hits; inhibition, % at 6.95 µM;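 active = inhibition above the mean of compounds lying between control limits plus 3 SD, set per campaign, cut at about 8.5% in these data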;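 also: 0% = DMSO-only wells as the low control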
Target sequence (P78536 215-824 limits assumed): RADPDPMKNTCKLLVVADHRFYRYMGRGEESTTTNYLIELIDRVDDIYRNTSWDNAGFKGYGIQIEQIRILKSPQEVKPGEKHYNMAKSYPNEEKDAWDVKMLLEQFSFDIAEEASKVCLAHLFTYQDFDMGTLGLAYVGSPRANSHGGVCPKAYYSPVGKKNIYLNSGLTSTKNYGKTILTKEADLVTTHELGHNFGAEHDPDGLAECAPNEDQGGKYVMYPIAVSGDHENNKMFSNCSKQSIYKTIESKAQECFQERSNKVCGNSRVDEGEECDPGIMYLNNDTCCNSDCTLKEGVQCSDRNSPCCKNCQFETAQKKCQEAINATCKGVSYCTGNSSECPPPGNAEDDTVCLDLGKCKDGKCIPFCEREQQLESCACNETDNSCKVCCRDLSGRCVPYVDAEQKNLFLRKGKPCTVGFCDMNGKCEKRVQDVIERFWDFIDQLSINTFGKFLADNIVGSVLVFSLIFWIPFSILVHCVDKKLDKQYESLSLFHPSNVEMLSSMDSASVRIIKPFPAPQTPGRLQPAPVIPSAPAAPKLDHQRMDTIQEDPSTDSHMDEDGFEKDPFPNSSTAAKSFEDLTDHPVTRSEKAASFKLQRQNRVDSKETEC
ADAM10 inh – human ADAM10 inhibitors, primary screen, biochemical, QFRET, HTS. Disintegrin and metalloproteinase domain-containing protein 10 (Homo sapiens), O14672. recombinant ADAM10, EDANS/DABCYL FRET peptide cleavage, 3 h. inhibition, % at 7 µM. 370,000 compounds, 0.62% hits;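 active = inhibition above a per-campaign cutoff equal to the mean of compounds falling between control-based bounds plus 3 SD, cut at about 20% in these data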;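 also: 0% = DMSO wells while the 100% control is not disclosed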
PLC-gamma1 inh – PLC-gamma1 enzyme inhibitors, primary screen, biochemical, fluorescence, purified enzyme | 370,000 compounds, 0.84% hits | fluorogenic substrate | inhibition, % at 12.2 µM; in the data active = inhibition above about 9.5%
Rce1 inhib – yeast Rce1p protease inhibitors, primary screen, biochemical, fluorescence, cell-free homogeneous | 290,000 compounds, 0.27% hits | calls only | yeast membranes, quenched prenylated peptide cleavage fluorescence | CAAX prenyl protease 2 (Saccharomyces cerevisiae (strain ATCC 204508 / S288c)), Q03530 | AID 2563, 2010;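 active = fall in fluorescence gain of 50% or more versus controls, with final raw signal at or below 3038400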;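 also: plate controls were neutral control wells for no effect and wells lacking membranes for full effect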
PLC-beta3 inh – human PLC-beta3 inhibitors, primary screen, biochemical, fluorescence; 1-phosphatidylinositol 4,5-bisphosphate phosphodiesterase beta-3 (Homo sapiens), Q01970; Purified PLC-beta3, fluorogenic substrate; inhibition, % at 12.2 µM; 370,000 compounds, 0.18% hits; AID 720704, 2013; in the data active = inhibition above about 11%;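 also: 0% = median of compound wells on plate and 100% = full blocker control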
ADAM10 counter – ADAM10 inhibitors, counter-screen for ADAM17 exosite inhibitor project, biochemical, FRET, human ADAM10; recombinant ADAM10, EDANS/DABCYL FRET peptide cleavage, 3 h; inhibition, % at 6.95 µM; shares compounds with ADAM17 inh; 2,900 compounds, 47% hits;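 active = mean inhibition over the triplicate runs exceeds the activity threshold set in the earlier primary screen, cut at about 20% in these data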;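 also: 0% = DMSO wells and 100% = marimastat wells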
ADAM17 confirm – ADAM17 inhibitors, hit retest, confirmation, biochemical, QFRET peptide cleavage; shares compounds with ADAM17 inh; recombinant ADAM17, EDANS/DABCYL QFRET peptide cleavage; inhibition, % at 6.95 µM; 2,900 compounds, 65% hits;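 active = mean inhibition across replicates above the hit cutoff set in the primary screen, cut at about 8.5% in these data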;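 also: 0% = DMSO wells and 100% = marimastat wells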
Active calls of the source: *; i = inactive; · = not tested or not shown. Compounds with a hit are over-represented: about 2.1% of the library has one in this group of screens.

SMILES	ADAM17 inh	ADAM10 inh	PLC-gamma1 inh	Rce1 inhib	PLC-beta3 inh	ADAM10 counter	ADAM17 confirm
O=C(NC(Nc1nc2ccc([N+](=O)[O-])cc2s1)(C(F)(F)F)C(F)(F)F)c1ccccc1Cl	11*	16	-9	i	-12	22*	13*
CCOC(=O)/C(=N/Nc1ccccc1)c1csc(Nc2ccccc2)n1	11*	1	-25	i	-27	10	8
Cc1ccc([N+](=O)[O-])cc1NC(=O)c1ccccc1	-3	1	0	i	1	·	·
CCc1ccccc1NC(=O)CSc1nc2n[nH]c(C)c2c(=N)n1-c1ccc(OC)cc1	12*	16	-13	·	-8	-2	9.0*
CCN(C(=O)COC(=O)c1cc([N+](=O)[O-])ccc1N1CCOCC1)c1ccccc1	1	2	4	·	-7	·	·
CSc1ncccc1C(=O)OCC(=O)Nc1ccc(S(=O)(=O)N2CCCC2)cc1	9.5*	9	1	i	-1	1	6
O=[N+]([O-])c1ccc(-c2cnc3ccccc3n2)cc1	-6	7	-5	i	-6	·	·
C[C@H](c1ccccc1)N1C[C@H](COCc2ccccc2)Oc2cc(N3CC[C@@H](O)C3)ccc2S1(=O)=O	9.8*	13	-1	·	-5	29*	15*
CCOc1ccc(S(=O)(=O)c2ccc(C)cc2)c2c1no[n+]2[O-]	11*	7	2	·	-2	2	5
CC1(C(=O)NCc2ccc(C(F)(F)F)cc2)CCN1Cc1ccccc1OC(F)F (stereo unspecified)	2	13	-1	·	0	·	·
COc1cccc(C(=O)OCn2nnc3ccccc3c2=O)c1OC	8.9*	6	4	i	7	0	0
N#CC(C#N)=C1C=C2C=C(N3CCCCCC3)CCC2CC1 (stereo unspecified)	9.7*	-15	-83	·	-96	0	5
Clc1ccc(-n2c(SC/C=C/c3ccccc3)nnc2-c2cccnc2)cc1	14*	19	7	i	4	1	6
O=C(CN1CCN(Cc2ccccc2)CC1)Nc1cccc(S(=O)(=O)N2CCCCCC2)c1	8.9*	14	3	i	4	22*	11*
Nn1c(SC/C=C/c2ccccc2)nnc1-c1cccnc1	-4	-5	-1	i	1	·	·
O=C(CN1C(=O)NC(c2ccccc2)(c2ccccc2)C1=O)c1c[nH]c2ccccc12	·	·	·	i	·	·	·
CCOC(=O)N/N=C(\C)c1ccc(OC(F)F)cc1OC(F)F	-1	4	-1	i	1	·	·
COc1cccc(C(C)(O)c2nc(-c3cccc4cccnc34)cs2)c1 (stereo unspecified)	-7	-29	-10	·	-18	·	·
O=C(c1cnccn1)N1CCN(c2ccccc2)CC1	-5	-2	-1	i	1	·	·
COC(=O)CN1C(c2ccc(Cl)cc2)=Nc2ccc(Cl)cc2C1c1ccccc1 (stereo unspecified)	9.0*	12	-10	i	-20	23*	13*
Clc1ccccc1Nc1nc(NCC2CC2)nc2ccsc12	-20	-52	-13	·	-24	·	·
O=C(CCn1cccn1)N1CCCC(N2CCN(c3cccc(Cl)c3)CC2)C1 (stereo unspecified)	3	-4	-2	i	-4	·	·

Screening data: PubChem, several laboratories
